Reference: PubChem BioAssay (NCI)
About 83,000 compounds went through this panel and 20% of them were active in at least one assay; those are over-represented in the sample as a whole.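 Method: cells in 96-well plates; compound added at one concentration; 48 h incubation; percent growth measured; values under 10 scored active.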 A number with no mark means an inactive call. Calls of active or inactive are those of the source.

Key:
Test in all cases: NCI-60 one-dose screen, 48 h (100 = growth as untreated, 0 = no growth, -100 = all killed)
Conditions in all cases: 10 µM unless noted
NCI-H23 lung = tested on: NCI-H23 lung
NCI-H226 lung = tested on: NCI-H226 lung
NCI-H322M lung = tested on: NCI-H322M lung
HOP-62 NSCLC = tested on: HOP-62 NSCLC
NCI-H460 lung = tested on: NCI-H460 lung
HOP-92 NSCLC = tested on: HOP-92 NSCLC
NCI-H522 lung = tested on: NCI-H522 lung
A549/ATCC NSCLC = tested on: A549/ATCC NSCLC
786-0 renal = tested on: 786-0 renal
COLO 205 colon = tested on: COLO 205 colon
DU-145 prostate = tested on: DU-145 prostate
K-562 leukemia = tested on: K-562 leukemia
MALME-3M melanoma = tested on: MALME-3M melanoma
MDA-MB-231 breast = tested on: MDA-MB-231 breast
RXF 393 renal = tested on: RXF 393 renal
SF-268 CNS = tested on: SF-268 CNS
SF-295 CNS = tested on: SF-295 CNS
SF-539 CNS = tested on: SF-539 CNS
UACC-257 melanoma = tested on: UACC-257 melanoma
M14 melanoma = tested on: M14 melanoma

| Structure (SMILES) | growth (NCI-H23 lung) | growth (NCI-H226 lung) | growth (NCI-H322M lung) | growth (HOP-62 NSCLC) | growth (NCI-H460 lung) | growth (HOP-92 NSCLC) | growth (NCI-H522 lung) | growth (A549/ATCC NSCLC) | growth (786-0 renal) | growth (COLO 205 colon) | growth (DU-145 prostate) | growth (K-562 leukemia) | growth (MALME-3M melanoma) | growth (MDA-MB-231 breast) | growth (RXF 393 renal) | growth (SF-268 CNS) | growth (SF-295 CNS) | growth (SF-539 CNS) | growth (UACC-257 melanoma) | growth (M14 melanoma) |
| --- | --- | --- | --- | --- | --- | --- | --- | --- | --- | --- | --- | --- | --- | --- | --- | --- | --- | --- | --- | --- |
| Oc1ccc(C#CCOc2ccccc2)cc1CNCCN(Cc1ccccn1)Cc1ccccn1 | 16.7% | 8.23% (active) | 13.6% | 13.3% | 5.58% (active) | 42.5% | 9.5% (active) | 8.12% (active) | 5.55% (active) | 13% | 28.6% | 8.65% (active) | 25.2% | 47% | 16% | 13% | 4.52% (active) | 11.3% | 15.4% | 6.22% (active) |
| O=CN1N=C(c2ccc(Nc3ccnc4cc(Cl)ccc34)cc2)CC1c1ccccc1 (stereo not given) | 48% | 65.3% | 81.3% | 49.8% | 44.4% | 16.3% | 2.53% (active) | 37.6% | 31.4% | 55.2% | 35.8% | 11.8% | 24.7% | 32.9% | 31.4% | 37.4% | 17.4% | 25.9% | 63.3% | 25.6% |
| COc1cc(Nc2nc(NCCN)nc3cc[nH]c(=O)c23)cc(OC)c1 | 65.1% | 93.7% | 83% | 97.8% | 96.9% | 59.5% | 72.9% | 90.5% | 86.9% | 55.3% | 65% | 75.8% | 46.9% | 75.7% | 58.7% | 77.3% | 102% | 76.3% | 72.5% | 49.7% |
| Oc1c(I)cc(I)cc1CNCCCN(Cc1ccccn1)Cc1ccccn1 | -37% (active) | -78.4% (active) | -75.3% (active) | -52.7% (active) | -57.2% (active) | -76.1% (active) | -56.4% (active) | -51.8% (active) | -95.4% (active) | -34.2% (active) | -45.8% (active) | 5.96% (active) | -73.2% (active) | -66.2% (active) | -86.6% (active) | -27.3% (active) | -83.6% (active) | -88.3% (active) | -41.5% (active) | -72% (active) |
| CC(C)c1cc(C(C)C)c(S(=O)(=O)Oc2ccc(NC(=O)c3ccc(Cl)cc3)cc2)c(C(C)C)c1 | 15.2% | 51.6% | 60.4% | 57.9% | 13.4% | 19.1% | 7.91% (active) | 27.5% | 33.8% | 32.7% | 43.7% | 16.4% | 53.8% | 52.1% | 51.4% | 50.6% | 11.4% | 73.6% | 24.7% | 36.2% |
| CCCSc1nc2ccc(C)cc2cc1/C=[N+](\[O-])c1ccccc1 | 42.1% | 70.8% | 90.9% | 25.5% | 96.7% | 19.2% | 72.8% | 95.4% | 34.6% | 101% | 42% | 40.4% | 46.2% | 51.1% | 69.4% | 45.5% | 98.8% | 1.38% (active) | 63.3% | 6.91% (active) |
| O=c1c2cc(C(F)(F)F)ccc2sc2c(NCCCNCCO)nc3ccccc3c12 | 45% | 75.7% | 58.5% | 40.7% | -82.3% (active) | 27.9% | -22.2% (active) | -29.6% (active) | 43% | -53.2% (active) | -71.6% (active) | -47.1% (active) | 75.2% | -58.7% (active) | 42.6% | 36.6% | 42.7% | -79.1% (active) | 92% | -38.9% (active) |
| COc1cccc(-c2nn(-c3ccccc3)cc2-c2ccnc(N3CCOCC3)c2)c1 | 82.4% | 93.9% | 98.7% | 96.2% | 91.3% | 66.3% | 71.4% | 86.8% | 99% | 98.5% | 99.5% | 73.6% | 90.7% | 85.1% | 97.8% | 88.8% | 82.8% | 97.9% | 111% | 100% |
| c1ccc(-c2nc3sc(-c4ccccc4)cn3n2)cc1 | 83.5% | 72.2% | 88.2% | 66.7% | 93.3% | 74.4% | 80.8% | 89.6% | 105% | 94.5% | 84.4% | 88.5% | 124% | 64.5% | 97.7% | 92.3% | 101% | 98.7% | 86% | 86.7% |
| O=C(Nc1ccc(OS(=O)(=O)c2ccc(F)cc2)cc1)c1ccc(Cl)cc1 | 94% | 99.5% | 92.6% | 101% | 101% | 101% | 83.6% | 94.1% | 104% | 114% | 107% | 81.1% | 96.9% | 104% | 109% | 101% | 105% | 108% | 100% | 98% |
| C=C1C(=O)O[C@H]2[C@H]1CC/C(COC(=O)C(C)c1ccc(CC(C)C)cc1)=C\CC[C@@]1(C)O[C@@H]21 (stereo not given in full) | 25.8% | 83.6% | 97.9% | 84.7% | 37.9% | -26.8% (active) | -63.8% (active) | 75.1% | -93.4% (active) | -10.1% (active) | 47.2% | -4.97% (active) | -25.6% (active) | -58% (active) | -50.1% (active) | 33.8% | 83.1% | 22.1% | 47.9% | 16.1% |
| c1ccc(-c2nc3nonc3nc2-c2ccccc2)cc1 | 52.4% | 69.2% | 81.7% | 79% | 62.8% | 78% | 49.2% | 76.7% | 73.8% | 82.6% | 68.2% | 52.4% | 55.4% | 43.9% | 51.1% | 62.9% | 72.3% | 79.1% | 63.3% | 84.9% |
| COc1cc2oc(-c3ccc(O)cc3)cc(=O)c2c(O)c1-c1c(OC)cc(O)c2c(=O)cc(-c3ccc(O)cc3)oc12 | 31.9% | 70.8% | 28.8% | 27% | 11.8% | 62.3% | 45.8% | 69.8% | 48.8% | 67.5% | 53.5% | 44.5% | 63.2% | 48.5% | -44.1% (active) | 12.8% | 67.1% | 18% | 91.5% | 28% |
| NC1=NC(c2cccc(Br)c2)c2sc3ccc(Cl)cc3c2N1 (stereo not given) | 86.3% | 78.4% | 89.6% | 91.5% | 98.6% | 96.7% | 87.8% | 98% | 94.8% | 100% | 111% | 86.6% | 95.6% | 88.4% | 110% | 94% | 103% | 108% | 98.8% | 98.4% |
| C#C[C@]1(O)CC[C@H]2[C@@H]3CC=C4c5sc(Nc6ccccc6)nc5CC[C@]4(C)[C@H]3CC[C@@]21C | 39.1% | 62.7% | 48% | 35.5% | 20.5% | 53.4% | 43.3% | 52.9% | -36.5% (active) | 10.1% | 16.2% | 9.63% (active) | 25.8% | 27.7% | -53.1% (active) | 24.3% | -56.4% (active) | -51.1% (active) | 30.4% | 2.55% (active) |
